Measurements taken from PubChem BioAssay.
Unmarked numbers belong to inactive results. For some of these results: Entries with a potency or affinity are not part of this list. The source made the active and inactive calls. Unless noted, how the calls were made is not given here.

Assays:
[1] = antimalarial activity against Dd2 strain (AID 2302;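 active means growth inhibition above 50% at the single 2 µM test dose, taken to imply half-maximal potency below 2 µM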;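 further: 0% = DMSO untreated growth and 100% = chloroquine plus artemisinin killed control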); settings: P. falciparum Dd2 in RBCs, LDH growth readout, 72 h; at 2 µM; active compounds read high
[2] = HepG2 cytotoxicity, primary screen, cytotoxicity control for P. falciparum antimalarial project, cell-based, ATP luminescence (AID 2303;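 active means inhibition above 50%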;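 further: 0% = DMSO wells and 100% = digitonin-killed cells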); settings: HepG2 viability, 24-48 h, at 10 µM, active compounds read high
[3] = target: L-lactate dehydrogenase (Plasmodium falciparum (isolate CDC / Honduras)) (UniProt Q27743); experiment: PfLDH activity inhibition – cell lysate, 3D7 strain, counter-screen for P. falciparum growth inhibition project (AID 2304);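 further: 0% = vehicle and 100% = reference inhibitor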; settings: P. falciparum 3D7 crude extract, LDH APAD/NBT absorbance; at 2 µM; active compounds read high
L-lactate dehydrogenase (Plasmodium falciparum (isolate CDC / Honduras)), sequence (Q27743 whole entry, looked up): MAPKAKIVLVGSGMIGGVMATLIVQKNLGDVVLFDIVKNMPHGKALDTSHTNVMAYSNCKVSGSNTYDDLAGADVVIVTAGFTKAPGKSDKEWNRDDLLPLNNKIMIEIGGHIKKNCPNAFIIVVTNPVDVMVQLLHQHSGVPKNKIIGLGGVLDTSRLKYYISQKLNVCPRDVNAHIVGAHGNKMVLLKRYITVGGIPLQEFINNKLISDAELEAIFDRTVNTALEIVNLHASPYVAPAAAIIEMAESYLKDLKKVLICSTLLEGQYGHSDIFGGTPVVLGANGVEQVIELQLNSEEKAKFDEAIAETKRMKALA

[4] = inhibition of 3D7 malaria parasite growth – strain 3D7 (AID 2306);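 further: 0% = DMSO wells and 100% = chloroquine plus artemisinin control wells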; settings: P. falciparum 3D7 erythrocytic growth, LDH absorbance, 72 h; at 2 µM; active compounds read high
[5] = target: Calcium-dependent protein kinase 1 (Plasmodium falciparum (isolate 3D7)) (UniProt P62344); experiment: PfCDPK1 kinase inhibitors, biochemical, TCAMS library (AID 1159585; cut-off not given, nearly all actives have IC50 up to about 0.98 µM;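 further: inhibitors leave more ATP so luminescence rises with inhibition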); settings: recombinant PfCDPK1, Kinase-Glo ATP depletion luminescence
Calcium-dependent protein kinase 1 (Plasmodium falciparum (isolate 3D7)), sequence (P62344 whole entry, looked up): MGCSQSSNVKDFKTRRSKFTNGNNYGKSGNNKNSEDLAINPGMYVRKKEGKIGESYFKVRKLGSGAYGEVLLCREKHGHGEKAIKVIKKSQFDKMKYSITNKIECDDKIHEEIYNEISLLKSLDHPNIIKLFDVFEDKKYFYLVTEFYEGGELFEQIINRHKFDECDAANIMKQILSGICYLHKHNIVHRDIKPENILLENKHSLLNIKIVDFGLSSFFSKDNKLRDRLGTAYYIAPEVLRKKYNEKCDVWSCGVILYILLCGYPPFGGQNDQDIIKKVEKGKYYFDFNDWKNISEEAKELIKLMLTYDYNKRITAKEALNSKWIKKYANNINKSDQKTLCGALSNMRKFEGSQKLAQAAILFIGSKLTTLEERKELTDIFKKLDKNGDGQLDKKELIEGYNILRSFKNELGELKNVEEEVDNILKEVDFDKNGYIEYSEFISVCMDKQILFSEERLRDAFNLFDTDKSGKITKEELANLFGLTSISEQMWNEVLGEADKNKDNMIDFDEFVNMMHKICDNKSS

[6] = target: Plasmodium falciparum protein kinase 6 (PK6, PF3D7_1337100) (UniProt Q8IDW1); experiment: PfPK6 kinase inhibitors, biochemical, TCAMS library (AID 1159586); settings: recombinant PfPK6, Kinase-Glo ATP depletion luminescence
Plasmodium falciparum protein kinase 6 (PK6, PF3D7_1337100), sequence (Q8IDW1 1-305): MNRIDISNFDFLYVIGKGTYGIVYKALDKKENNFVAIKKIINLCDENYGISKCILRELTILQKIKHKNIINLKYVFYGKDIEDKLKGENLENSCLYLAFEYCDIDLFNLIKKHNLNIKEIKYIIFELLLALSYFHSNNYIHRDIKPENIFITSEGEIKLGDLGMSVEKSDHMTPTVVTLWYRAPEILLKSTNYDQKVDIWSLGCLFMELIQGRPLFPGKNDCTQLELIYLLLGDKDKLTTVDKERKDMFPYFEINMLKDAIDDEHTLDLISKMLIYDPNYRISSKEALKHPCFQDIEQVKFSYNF

[7] = target: Protein kinase 7 (PK7), Plasmodium falciparum 3D7 (PF3D7_0213400) (UniProt Q7YTF7); experiment: inhibition of Plasmodium PK7 catalytic activity – biochemical, TCAMS antimalarial set, Kinase-Glo luminescence (AID 1159587); settings: recombinant PfPK7, Kinase-Glo ATP depletion luminescence
Protein kinase 7 (PK7), Plasmodium falciparum 3D7 (PF3D7_0213400), sequence (Q7YTF7 1-343): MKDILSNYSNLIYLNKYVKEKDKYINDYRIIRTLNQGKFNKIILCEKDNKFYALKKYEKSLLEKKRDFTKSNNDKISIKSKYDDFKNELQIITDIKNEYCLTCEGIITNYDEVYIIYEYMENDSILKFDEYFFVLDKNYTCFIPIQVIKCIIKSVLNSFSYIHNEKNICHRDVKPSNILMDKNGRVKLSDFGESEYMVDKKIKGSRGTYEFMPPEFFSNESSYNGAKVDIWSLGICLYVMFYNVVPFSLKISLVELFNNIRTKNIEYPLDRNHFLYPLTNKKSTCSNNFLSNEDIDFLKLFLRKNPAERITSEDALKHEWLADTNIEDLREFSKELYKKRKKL

[8] = target: Calcium-dependent protein kinase 4 (Plasmodium falciparum (isolate 3D7)) (UniProt Q8IBS5); experiment: PfCDPK4 kinase inhibitors, biochemical, TCAMS library (AID 1159588; cut-off not given, nearly all actives have IC50 up to about 0.91 µM); settings: recombinant PfCDPK4, Kinase-Glo ATP depletion luminescence
Calcium-dependent protein kinase 4 (Plasmodium falciparum (isolate 3D7)), sequence (Q8IBS5 whole entry, looked up): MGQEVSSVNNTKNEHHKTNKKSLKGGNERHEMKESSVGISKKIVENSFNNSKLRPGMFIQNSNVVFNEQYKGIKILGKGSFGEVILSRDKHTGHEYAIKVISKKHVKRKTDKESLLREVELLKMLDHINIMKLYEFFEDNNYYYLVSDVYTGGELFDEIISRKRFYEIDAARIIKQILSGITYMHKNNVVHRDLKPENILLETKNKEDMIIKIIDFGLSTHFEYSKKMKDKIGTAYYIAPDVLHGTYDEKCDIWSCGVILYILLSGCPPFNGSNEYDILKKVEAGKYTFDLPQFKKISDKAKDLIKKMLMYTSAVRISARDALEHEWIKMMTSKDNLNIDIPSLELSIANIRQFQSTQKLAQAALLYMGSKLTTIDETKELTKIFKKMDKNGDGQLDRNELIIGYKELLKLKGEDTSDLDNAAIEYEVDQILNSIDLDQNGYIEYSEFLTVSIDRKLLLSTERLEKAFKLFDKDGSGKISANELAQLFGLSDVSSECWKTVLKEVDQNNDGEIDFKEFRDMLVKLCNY

Row | SMILES | growth inhibition [1] | inhibition [2] | inhibition [3] | growth inhibition [4] | outcome [5] | outcome [6] | outcome [7] | outcome [8]
1 | C[C@H](NC(=O)c1c(OC2CN(C(c3ccccc3)c3ccccc3)C2)c(-c2ccccc2)nc2ccccc12)C1CCCCC1 | 74% (active) | 0% | 2% | 92% (active) | inactive | inactive | inactive | inactive
2 | S=C(NN=Cc1ccccn1)NC1C[C@H]2C=C[C@@H]1C2 (stereo partly drawn) | 96% (active) | 51% (active) | -2% | 99% (active) | inactive | inactive | inactive | inactive
3 | CCOC(=O)c1[nH]c(-c2ccc(-c3ccccc3)cc2)nc1N | 2% | -1% | 6% | 98% (active) | inactive | inactive | inactive | inactive
4 | COc1ccccc1CNC(=O)c1cc(C2CC2)nc2c1cnn2C(C)C | 92% (active) | 47% | 5% | 94% (active) | inactive | inactive | inactive | inactive
5 | CCCN1CC[C@@H](CCCc2ccnc3ccc(O)cc23)[C@@H](CC)C1 | 14% | 10% | -2% | 93% (active) | inactive | inactive | inactive | inactive
6 | O=C(NC1CCCCN(Cc2ccc3c(c2)OCCO3)C1)c1cc(-c2ccccc2F)cs1 (stereo not drawn) | 19% | 8% | 1% | 92% (active) | inactive | inactive | inactive | inactive
7 | CSc1nc2nc(C)c(Cc3cccc(C(F)(F)F)c3)c(C)n2n1 | 95% (active) | 4% | 2% | 98% (active) | inactive | inactive | inactive | inactive
8 | N#Cc1ccc2[nH]cc(C(=O)CCCCCN(Cc3ccccc3)Cc3ccccc3)c2c1 | 97% (active) | 10% | 2% | 93% (active) | inactive | inactive | inactive | inactive
9 | Cc1[nH]c(C)c(-c2ccc(-c3ccccc3Cl)nc2)c(=O)c1Br | 96% (active) | -2% | -5% | 97% (active) | inactive | inactive | inactive | inactive
10 | O=C(NC1CCC(N2CCN(c3cccc(C(F)(F)F)c3)CC2)CC1)c1cc2ccccc2[nH]1 (stereo not drawn) | 22% | 23% | 0% | 99% (active) | inactive | inactive | inactive | inactive
11 | Fc1ccc(OC2CN(c3nccc(NCc4ccccc4Cl)n3)C2)cc1 | 99% (active) | -2% | 6% | 98% (active) | inactive | inactive | inactive | inactive
12 | Cc1ccc(CNC(=O)[C@H](CC(C)C)Nc2cc(C)nc(Nc3ccccc3)n2)cc1 | 19% | 12% | -1% | 97% (active) | inactive | inactive | inactive | inactive
13 | O=C(/C=C/c1ccc(Cl)c(Cl)c1)NCCCCCN1CCCC(c2c[nH]c3ccccc23)C1 (stereo not drawn) | 22% | 25% | 2% | 99% (active) | inactive | inactive | inactive | inactive
14 | Cc1nnc2c(NC(=O)NC3CCCC3)cc3cc(-c4ccc(CN5CCCCC5)cc4)ccc3n12 | 93% (active) | 100% (active) | -3% | 99% (active) | inactive | inactive | inactive | inactive
15 | O=C(C=Cc1ccc(Cl)c(Cl)c1)NCCCCCN1CCC(CCCNS(=O)(=O)c2cccc(C(F)(F)F)c2)CC1 | 59% (active) | 99% (active) | 3% | 100% (active) | inactive | inactive | inactive | inactive
16 | CC1(C)N=C(N)N=C(N)N1c1ccc(I)cc1 | 1% | 16% | 1% | 92% (active) | inactive | inactive | inactive | inactive
17 | C#Cc1cccc(NC(=O)[C@H](CC2CCCCC2)Nc2ccc(C#N)c3ccccc23)c1 | 99% (active) | 48% | -1% | 100% (active) | inactive | inactive | inactive | inactive
18 | Cc1cc(NN=Cc2ccccc2)c2cc(C(F)(F)F)ccc2n1 | 97% (active) | 30% | -6% | 101% (active) | inactive | inactive | inactive | inactive
19 | N#CCCN1CCN(Cc2ccc(-c3cccc(-c4nc5ccc(F)cc5[nH]4)c3)cc2)CC1 | 17% | 16% | 0% | 91% (active) | inactive | inactive | inactive | inactive
20 | Cc1cc2[nH]c(-c3ccc(C(=O)NCCCN4CCN(c5cccc(Cl)c5)CC4)cc3F)nc2cc1Cl | 79% (active) | -2% | 5% | 99% (active) | inactive | inactive | inactive | inactive
21 | COc1cccc(C2CCN(CCN3CCC(CNC(=O)c4ccc(-c5ccc(C(F)(F)F)cc5)cc4)CC3)CC2)c1 | 42% | 41% | -2% | 100% (active) | inactive | inactive | inactive | inactive

Row | SMILES | growth inhibition [1] | inhibition [2] | inhibition [3] | growth inhibition [4] | outcome [5] | outcome [6] | outcome [7] | outcome [8]
22 | COc1ccc(NC(=O)C2c3ccccc3C(=O)N(C3CCCC3)C2c2cccs2)cc1OC (stereo not drawn) | 96% (active) | -5% | -2% | 90% (active) | inactive | inactive | inactive | inactive
23 | Cc1cc(NC(=O)c2cc(Br)ccc2Cl)n(-c2nc(C)c(C)c(=O)[nH]2)n1 | 83% (active) | 54% (active) | -2% | 91% (active) | inactive | inactive | inactive | inactive
24 | O=C(Nc1ccc([N+](=O)[O-])cc1Br)c1cc2ccccc2nc1Cl | 68% (active) | -4% | 2% | 97% (active) | inactive | inactive | inactive | inactive
25 | COc1ccc(CCNc2nc(NCc3ccccc3)c3cc(OC)c(OC)cc3n2)cc1OC | 91% (active) | 46% | 0% | 100% (active) | inactive | inactive | inactive | inactive
26 | O=C(Nc1cccc(-c2nc3ccccc3s2)c1)c1ccccc1[N+](=O)[O-] | 9% | 0% | 0% | 85% (active) | inactive | inactive | inactive | inactive
27 | COc1ccccc1N1CCN(C(C(=O)NCc2cccc(F)c2)c2ccc(C)cc2)CC1 (stereo not drawn) | 80% (active) | 4% | 1% | 94% (active) | inactive | inactive | inactive | inactive
28 | CN1CCN(CC(=O)Nc2cccc(-c3ccc(-c4nc5ccc(C(F)(F)F)cc5[nH]4)s3)c2)CC1 | 95% (active) | 36% | 1% | 102% (active) | inactive | inactive | inactive | inactive
29 | COc1ccc(Nc2ncc3c(-c4cccc(NC(=O)Cc5ccc(F)cc5)c4)c[nH]c3n2)cc1OC | 90% (active) | 21% | 8% | 101% (active) | inactive | inactive | inactive | inactive
30 | NC(=O)c1sc(-n2cnc3ccc(OCC4CCNCC4)cc32)cc1OCc1ccccc1C(F)(F)F | 62% (active) | 18% | -6% | 101% (active) | inactive | inactive | inactive | inactive
31 | Cc1cc(N)c2cc(NC(=O)c3ccc4ccccc4c3)ccc2n1 | 99% (active) | 33% | 1% | 101% (active) | inactive | inactive | inactive | inactive
32 | CC(C)=CCc1c(-c2ccc(O)cc2O)oc2c3c(cc(O)c2c1=O)OC(C)(C)C=C3 | 8% | 1% | 5% | 89% (active) | inactive | inactive | inactive | inactive
33 | O=C(C=Cc1cc([N+](=O)[O-])ccc1Cl)N1CCC(CCN2CCC(c3c[nH]c4ccccc34)CC2)CC1 | 26% | 25% | -2% | 92% (active) | inactive | inactive | inactive | inactive
34 | O=C(/C=C/c1ccc(Cl)cc1)NCCCCCN1CCCC(C(=O)Nc2cccc(Cl)c2)C1 (stereo not drawn) | 4% | 21% | 0% | 96% (active) | inactive | inactive | inactive | inactive
35 | COc1ccccc1C1CC(c2ccccc2)=NN1C(=O)c1ccccc1 (stereo not drawn) | 93% (active) | 13% | -3% | 100% (active) | inactive | inactive | inactive | inactive
36 | Cc1cccc2[nH]c(-c3ccc(-c4ccc(NC(=O)C(C)CN5CCN(C)CC5)cc4)s3)nc12 (stereo not drawn) | 99% (active) | 17% | -2% | 101% (active) | inactive | inactive | inactive | inactive
37 | CC(C)c1ccc(C=CC(=O)N2CCC(CCN3CCC(c4c[nH]c5ccccc45)CC3)CC2)cc1 | 11% | 85% (active) | 4% | 93% (active) | inactive | inactive | inactive | inactive
38 | Cc1ccc(NC(=O)C(C)Sc2n[nH]c(-c3ccccc3Br)n2)cc1 (stereo not drawn) | 90% (active) | 2% | -4% | 89% (active) | inactive | inactive | inactive | inactive
39 | O=S(=O)(c1ccccc1)C1CC1 | 65% (active) | -3% | 7% | 89% (active) | inactive | inactive | inactive | inactive
40 | CON=Cc1sc(CNCCCNc2cc(=O)c3ccccc3[nH]2)c(C)c1Br | 63% (active) | -8% | -1% | 96% (active) | inactive | inactive | inactive | inactive
41 | N#Cc1ccc(-c2ccc(C(=O)NCCCCN3CCC(c4ccc5c(c4OCC(N)=O)CCCC5)CC3)nc2)cc1 | 97% (active) | 21% | -4% | 100% (active) | inactive | inactive | inactive | inactive
